Source: the supplement of paper PMC10077471
The full ranking holds about 1,900 compounds; the median of “excess over highest single agent (ExcessHSA) synergy score, 6x6 matrix” is about -83, and the lowest 2% start at about -370. The list comes from a sample in which the lowest values are over-represented; it also holds similar structures and randomly drawn compounds.

system: NCI-H446; assay: excess over highest single agent (ExcessHSA) synergy score, 6x6 matrix; higher = less synergy (more negative = stronger synergy); details: 72 h; CellTiter-Glo viability

SMILES	excess over highest single agent
C=C1/C(=C\C=C2/CCC[C@]3(C)[C@@H]([C@H](C)/C=C/C=C/C(O)(CC)CC)CC[C@@H]23)C[C@@H](O)C[C@@H]1O + Cc1sc2c(c1C)C(c1ccc(Cl)cc1)=N[C@@H](CC(=O)OC(C)(C)C)c1nnc(C)n1-2 [NCGC00250412-19]	84.4
Cc1ccc2c(c1)c1c(n2CCc2ccc(C)nc2)CCN(C)C1 + Cc1sc2c(c1C)C(c1ccc(Cl)cc1)=N[C@@H](CC(=O)OC(C)(C)C)c1nnc(C)n1-2 [NCGC00250412-19]	-121
COc1ccc2c(c1OC)CN1CCc3cc4c(cc3C1C2)OCO4 (centres undefined) + Cc1sc2c(c1C)C(c1ccc(Cl)cc1)=N[C@@H](CC(=O)OC(C)(C)C)c1nnc(C)n1-2 [NCGC00250412-19]	-109
CC/C=C\CC1C(=O)CCC1CC(=O)OC (centres undefined) + Cc1sc2c(c1C)C(c1ccc(Cl)cc1)=N[C@@H](CC(=O)OC(C)(C)C)c1nnc(C)n1-2 [NCGC00250412-19]	223
Cc1cccc(-c2[nH]c(C(C)(C)C)nc2-c2ccc3c(c2)OCO3)n1 + Cc1sc2c(c1C)C(c1ccc(Cl)cc1)=N[C@@H](CC(=O)OC(C)(C)C)c1nnc(C)n1-2 [NCGC00250412-19]	-84.7
CC[C@@]1(O)C(=O)OCc2c1cc1n(c2=O)Cc2cc3cc(O)ccc3nc2-1 + Cc1sc2c(c1C)C(c1ccc(Cl)cc1)=N[C@@H](CC(=O)OC(C)(C)C)c1nnc(C)n1-2 [NCGC00250412-19]	-416
CC[C@@]1(O)C(=O)OCc2c1cc1n(c2=O)Cc2cc3ccccc3nc2-1 + Cc1sc2c(c1C)C(c1ccc(Cl)cc1)=N[C@@H](CC(=O)OC(C)(C)C)c1nnc(C)n1-2 [NCGC00250412-19]	-249
COc1ccc2cc1Oc1ccc(cc1)C[C@H]1c3cc(c(OC)cc3CCN1C)Oc1c(OC)c(OC)cc3c1[C@H](C2)N(C)CC3 + Cc1sc2c(c1C)C(c1ccc(Cl)cc1)=N[C@@H](CC(=O)OC(C)(C)C)c1nnc(C)n1-2 [NCGC00250412-19]	-432
CCc1c2c(nc3ccc(OC(=O)N4CCC(N5CCCCC5)CC4)cc13)-c1cc3c(c(=O)n1C2)COC(=O)[C@]3(O)CC + Cc1sc2c(c1C)C(c1ccc(Cl)cc1)=N[C@@H](CC(=O)OC(C)(C)C)c1nnc(C)n1-2 [NCGC00250412-19]	-249
Cn1cnc(-c2cc3nccc(Oc4ccc(NC(=S)NC(=O)Cc5ccccc5)cc4F)c3s2)c1 + Cc1sc2c(c1C)C(c1ccc(Cl)cc1)=N[C@@H](CC(=O)OC(C)(C)C)c1nnc(C)n1-2 [NCGC00250412-19]	-36.3
CCc1c2c(nc3ccc(O)cc13)-c1cc3c(c(=O)n1C2)COC(=O)[C@]3(O)CC + Cc1sc2c(c1C)C(c1ccc(Cl)cc1)=N[C@@H](CC(=O)OC(C)(C)C)c1nnc(C)n1-2 [NCGC00250412-19]	-327
Cc1cccc(Nc2nc(N[C@@H]3CCCC[C@@H]3N)ncc2C(N)=O)c1 + Cc1sc2c(c1C)C(c1ccc(Cl)cc1)=N[C@@H](CC(=O)OC(C)(C)C)c1nnc(C)n1-2 [NCGC00250412-19]	-24
CC[C@@]1(O)C(=O)OCc2c1cc1n(c2=O)Cc2cc3c(CN(C)C)c(O)ccc3nc2-1 + Cc1sc2c(c1C)C(c1ccc(Cl)cc1)=N[C@@H](CC(=O)OC(C)(C)C)c1nnc(C)n1-2 [NCGC00250412-19]	-475
CCN1CCC(n2cc(CNc3cc(Cl)c4ncc(C#N)c(Nc5ccc(F)c(Cl)c5)c4c3)nn2)CC1 + Cc1sc2c(c1C)C(c1ccc(Cl)cc1)=N[C@@H](CC(=O)OC(C)(C)C)c1nnc(C)n1-2 [NCGC00250412-19]	44.4
CC(C)(O)CC(=O)NCCn1ccc2ncnc(Nc3ccc(Oc4cccc(C(F)(F)F)c4)c(Cl)c3)c21 + Cc1sc2c(c1C)C(c1ccc(Cl)cc1)=N[C@@H](CC(=O)OC(C)(C)C)c1nnc(C)n1-2 [NCGC00250412-19]	16.5
CC[C@H](CC#N)OC(=O)N[C@@H](C)c1cccc(NC(=O)Nc2ccc(-c3cnco3)c(OC)c2)c1 + Cc1sc2c(c1C)C(c1ccc(Cl)cc1)=N[C@@H](CC(=O)OC(C)(C)C)c1nnc(C)n1-2 [NCGC00250412-19]	-174
Cc1cc(CN2CCN(c3c(Br)cnc4nc(-c5ccc(N6CCN(C)CC6)cc5)[nH]c34)CC2)no1 + Cc1sc2c(c1C)C(c1ccc(Cl)cc1)=N[C@@H](CC(=O)OC(C)(C)C)c1nnc(C)n1-2 [NCGC00250412-19]	-107
CCOC(CN1C(=O)[C@](CC(=O)Nc2ccc(C)cc2)(NC(=O)Nc2ccc(C)cc2)c2ccccc21)OCC + Cc1sc2c(c1C)C(c1ccc(Cl)cc1)=N[C@@H](CC(=O)OC(C)(C)C)c1nnc(C)n1-2 [NCGC00250412-19]	-94.2
COc1cc2c(cc1OC)[C@@H]1Cc3ccc(OC)c(OC)c3CN1CC2 + Cc1sc2c(c1C)C(c1ccc(Cl)cc1)=N[C@@H](CC(=O)OC(C)(C)C)c1nnc(C)n1-2 [NCGC00250412-19]	-95.9
COc1cc2c(cc1OC)CN(CCc1ccc(NC(=O)c3cc(OC)c(OC)cc3NC(=O)c3cnc4ccccc4c3)cc1)CC2 + Cc1sc2c(c1C)C(c1ccc(Cl)cc1)=N[C@@H](CC(=O)OC(C)(C)C)c1nnc(C)n1-2 [NCGC00250412-19]	50.9
CN(C1CCc2c(c3ccccc3n2CC(=O)O)C1)S(=O)(=O)c1ccc(F)cc1 (centres undefined) + Cc1sc2c(c1C)C(c1ccc(Cl)cc1)=N[C@@H](CC(=O)OC(C)(C)C)c1nnc(C)n1-2 [NCGC00250412-19]	-115
CC(C)[C@H](C(=O)Nc1ccc(C(=O)NO)cc1)c1ccccc1 + Cc1sc2c(c1C)C(c1ccc(Cl)cc1)=N[C@@H](CC(=O)OC(C)(C)C)c1nnc(C)n1-2 [NCGC00250412-19]	-112
CN(C)c1ccc(-c2nc3ncc(Cl)c(N4CCN(CC(=O)Nc5nccs5)CC4)c3[nH]2)cc1 + Cc1sc2c(c1C)C(c1ccc(Cl)cc1)=N[C@@H](CC(=O)OC(C)(C)C)c1nnc(C)n1-2 [NCGC00250412-19]	-382
C#Cc1cccc(Nc2ncnc3cc(OCCOC)c(OCCO)cc23)c1 + Cc1sc2c(c1C)C(c1ccc(Cl)cc1)=N[C@@H](CC(=O)OC(C)(C)C)c1nnc(C)n1-2 [NCGC00250412-19]	-46.8
